The full ranking holds about 9,900 sequences; the median of “r (bound/input frequency ratio)” is about 0.7, and the highest 2% start at about 6.5. The entries come from a sample that favours the highest values as a whole.
B1: ENSMUSG00000022095.37|Fam160b2|125:129 (ssRNA)
RNA: GGGAGUUCUACAGUCCGACGAUCGCUUCGAUAUCCGCAUGCUAACCUCACCUGUUGACCCCACGAGCUGAGGUUUCAAGGAGGUGCUGGCUCCUAAGGCAGUGGUAUUCUUGGAGCCUUUUAGAGGAGCUAGAGGAUGGCCAGUGAGCGCCUAGAUGCUGCCCUGCAACACAUGCGUGACUAUCUCUGCUAUAUUGUGACCAGGGCCACAACAUGAGACAACUCCAGGGGCCAGGGAGAUGAACUGCUGUCUUUGAGGCUGGCUAAAAAAACAAUCCAGUCCAGAGAGAUGGGGAGGGGGGGACUCUUGCGGUCGCACUAGUGUGGAAUUCUCGGGUGUCAAGG
B2: ENSMUSG00000032194.151|Kank2|256:260 (ssRNA)
RNA: GGGAGUUCUACAGUCCGACGAUCGCUUCGAUAUCCGCAUGCUAACUUCUAGAAAUACUUUCAGACCUACAGACAAAAAAGAAAAAAGGCCAUUCCGGAGUGACUCCCAGCAUCACAGCCCAGAACCUCCUCCUCAAAGGAGAGUAAACAGAGACUGUGAUACUGACCAAGUACAGGCGCUCGCUAUGAAGCCCAUAUGUUCCUGAUUAAGAGCUGGCUGGCCUCAGAGCACUCCCAGAACUAGCUUAAAGUGACAGGCUUUGCUGAAAUCCAAAGGGACAAAAGAGUAGUUUUAUGUUACACACUCUUGCGGUCGCACUAGUGUGGAAUUCUCGGGUGUCAAGG
B3: ENSMUSG00000029028.11|Lrrc47|54:58;60:64;76:81;83:87;89:93;105:110;112:116;118:122;139:143;155:160;162:166;178:182;185:189;191:195;207:212;214:218;235:239;241:2 … (ssRNA)
RNA: GGGAGUUCUACAGUCCGACGAUCGCUUCGAUAUCCGCAUGCUACCUGAUCACCCUCCCUCCCCACGUGACUGUGGUCCGCUGACAGGCUCCUGUAGCACACGCACACCUGUAGGUGUCACACACGCACACGCACACCUGUAGGUGUCACACACGCACACGCACACCUAUAGGUAUCUGUGGCACACCUGUAGGUGUCACACACGCACACCUGUAGGUGUCACACAAGCACACGCACACCUGUAGGUGUCACACACGCACACCUAGGUGUCUGUAUAGCACACGCACACCUGUAGAUGUCUGUGCUCUUGCGGUCGCACUAGUGUGGAAUUCUCGGGUGUCAAGG
B4: ENSMUSG00000029028.13|Lrrc47 (ssRNA)
RNA: GGGAGUUCUACAGUCCGACGAUCGCUUCGAUAUCCGCAUGCUACCCUCCCCACGUGACUGUGGUCCGCUGACAGGCUCCUGUAGGUGUGGGUGUGCUGUAGGUGUCUGUGUGGGUGUGGGUGUGCUGUAGGUGUCUGUGUGGGUGUGGGUGUGCUAUAGGUAUCUGUGGGUGUGCUGUAGGUGUCUGUGUGGGUGUGCUGUAGGUGUCUGUGUAGGUGUGGGUGUGCUGUAGGUGUCUGUGUGGGUGUGCUAGGUGUCUGUAUAGGUGUGGGUGUGCUGUAGAUGUCUGUGUAGGUAUGGGUGCUCUUGCGGUCGCACUAGUGUGGAAUUCUCGGGUGUCAAGG
B5: ENSMUSG00000029028.12|Lrrc47 (ssRNA)
RNA: GGGAGUUCUACAGUCCGACGAUCGCUUCGAUAUCCGCAUGCUACACCCUCCCUCCCCACGUGACUGUGGUCCGCUGACAGGCUCCUGUAGGUGUGGGUGUGCUGUAGGUGUCUGUGUGGGUGUGGGUGUGCUGUAGGUGUCUGUGUGGGUGUGGGUGUGCUAUAGGUAUCUGUGGGUGUGCUGUAGGUGUCUGUGUGGGUGUGCUGUAGGUGUCUGUGUAGGUGUGGGUGUGCUGUAGGUGUCUGUGUGGGUGUGCUAGGUGUCUGUAUAGGUGUGGGUGUGCUGUAGAUGUCUGUGUAGGUACUCUUGCGGUCGCACUAGUGUGGAAUUCUCGGGUGUCAAGG
B6: ENSMUSG00000029028.11|Lrrc47 (ssRNA)
RNA: GGGAGUUCUACAGUCCGACGAUCGCUUCGAUAUCCGCAUGCUACCUGAUCACCCUCCCUCCCCACGUGACUGUGGUCCGCUGACAGGCUCCUGUAGGUGUGGGUGUGCUGUAGGUGUCUGUGUGGGUGUGGGUGUGCUGUAGGUGUCUGUGUGGGUGUGGGUGUGCUAUAGGUAUCUGUGGGUGUGCUGUAGGUGUCUGUGUGGGUGUGCUGUAGGUGUCUGUGUAGGUGUGGGUGUGCUGUAGGUGUCUGUGUGGGUGUGCUAGGUGUCUGUAUAGGUGUGGGUGUGCUGUAGAUGUCUGUGCUCUUGCGGUCGCACUAGUGUGGAAUUCUCGGGUGUCAAGG
B7: ENSMUSG00000029028.13|Lrrc47|42:46;48:52;64:69;71:75;77:81;93:98;100:104;106:110;127:131;143:148;150:154;166:170;173:177;179:183;195:200;202:206;223:227;229:233 … (ssRNA)
RNA: GGGAGUUCUACAGUCCGACGAUCGCUUCGAUAUCCGCAUGCUACCCUCCCCACGUGACUGUGGUCCGCUGACAGGCUCCUGUAGCACACGCACACCUGUAGGUGUCACACACGCACACGCACACCUGUAGGUGUCACACACGCACACGCACACCUAUAGGUAUCUGUGGCACACCUGUAGGUGUCACACACGCACACCUGUAGGUGUCACACAAGCACACGCACACCUGUAGGUGUCACACACGCACACCUAGGUGUCUGUAUAGCACACGCACACCUGUAGAUGUCACACAAGCAUACGGUGCUCUUGCGGUCGCACUAGUGUGGAAUUCUCGGGUGUCAAGG
B8: ENSMUSG00000029028.12|Lrrc47|48:52;54:58;70:75;77:81;83:87;99:104;106:110;112:116;133:137;149:154;156:160;172:176;179:183;185:189;201:206;208:212;229:233;235:23 … (ssRNA)
RNA: GGGAGUUCUACAGUCCGACGAUCGCUUCGAUAUCCGCAUGCUACACCCUCCCUCCCCACGUGACUGUGGUCCGCUGACAGGCUCCUGUAGCACACGCACACCUGUAGGUGUCACACACGCACACGCACACCUGUAGGUGUCACACACGCACACGCACACCUAUAGGUAUCUGUGGCACACCUGUAGGUGUCACACACGCACACCUGUAGGUGUCACACAAGCACACGCACACCUGUAGGUGUCACACACGCACACCUAGGUGUCUGUAUAGCACACGCACACCUGUAGAUGUCACACAAGGUACUCUUGCGGUCGCACUAGUGUGGAAUUCUCGGGUGUCAAGG
B9: ENSMUSG00000034801.232|Sos2|152:160 (ssRNA)
RNA: GGGAGUUCUACAGUCCGACGAUCGCUUCGAUAUCCGCAUGCUAUAACUGUCUUUAAUCUCGUGUUAACUGAAAUUUUUGAAAAGUUUUUCCAGAUUAGUAAUAUUUAAACAGAAAAUACUUUAAAAAGCUUUAUUAAAUUUUUUAAUCAGGAUAAAGCUUUGCCAUUUGGAUACUAUCAUUCAAAGUGAUCAAGCAUACAUACUUAUGCUGAUAGUGCAGUAGCAGCCAUUGUAAAGUAGCCAAAAGCCACGUUGUUUAUCUACUGGUCUGUGGCCUUUUACUGUGCUUUGUAUCAGAGUUCUCUCUUGCGGUCGCACUAGUGUGGAAUUCUCGGGUGUCAAGG

biological target: TDP-43 (Homo sapiens, UniProt Q13148 1-414); assay: RNA Bind-n-Seq with designed 260-mer pool; 25 mM Tris-HCl, 150 mM KCl, 3 mM MgCl2, BSA (printed 500 mg/mL), 20 units/mL SUPERase IN; pH not stated; 500 nM RNA pool, 1 h, 4 C; TDP-43 5, 50, 500 nM; high values mean tight binding; conditions: protein: recombinant; tags: SBP (GST cleaved off with PreScission; pGEX-GST-SBP)
In short: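 Duplicate measurements used two independent batches of recombinant SBP-tagged TDP-43, which was captured on streptavidin beads at 5, 50 or 500 nM. The beads were incubated with 500 nM of an in vitro-transcribed 260-nt 3′ UTR oligo pool for 1 h at 4 °C in 25 mM Tris-HCl, 150 mM KCl, 3 mM MgCl2, BSA and SUPERase IN. After washing, biotin elution, reverse transcription, PCR amplification and sequencing, binding was expressed as R: each oligo's normalized read abundance in the bound sample over its abundance in input.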

TDP-43, sequence (Q13148 whole entry): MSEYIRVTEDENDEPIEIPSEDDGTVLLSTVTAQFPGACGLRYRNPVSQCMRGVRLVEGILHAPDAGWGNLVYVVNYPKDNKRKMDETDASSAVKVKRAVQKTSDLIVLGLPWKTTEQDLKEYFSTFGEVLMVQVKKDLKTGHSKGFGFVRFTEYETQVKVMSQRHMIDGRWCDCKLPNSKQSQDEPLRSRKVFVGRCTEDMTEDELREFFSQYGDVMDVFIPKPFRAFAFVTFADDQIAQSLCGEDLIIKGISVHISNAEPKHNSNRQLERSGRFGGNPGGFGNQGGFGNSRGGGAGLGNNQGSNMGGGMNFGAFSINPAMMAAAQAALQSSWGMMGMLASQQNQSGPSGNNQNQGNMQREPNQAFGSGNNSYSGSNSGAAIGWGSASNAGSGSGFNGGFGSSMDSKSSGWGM

Binder	binding signal
B1	1.26 R (bound/input frequency ratio)
B2	0.163 R (bound/input frequency ratio)
B3	1.45 R (bound/input frequency ratio)
B4	7.14 R (bound/input frequency ratio)
B5	5.27 R (bound/input frequency ratio)
B6	7.32 R (bound/input frequency ratio)
B7	1.01 R (bound/input frequency ratio)
B8	1.21 R (bound/input frequency ratio)
B9	0.0144 R (bound/input frequency ratio)

— paper PMC12864922, “TDP-43 directly inhibits mRNA accumulation in neurites through modulation of mRNA stability”
